What all share (assay): NCI-60 one-dose screen, 48 h (100 = growth as untreated, 0 = no growth, -100 = all killed)
The test system of one assay is HT29 colon. Conditions: 10 µM unless noted.
The next assay concerns SNB-75 CNS. Particulars: 10 µM unless noted.
The test system of the next assay is U251 CNS. Conditions: 10 µM unless noted.
A further assay concerns PC-3 prostate. Particulars: 10 µM unless noted.
Another assay deals with SK-MEL-5 melanoma. Particulars: 10 µM unless noted.
A further assay deals with UACC-62 melanoma. Particulars: 10 µM unless noted.
Another assay deals with LOX IMVI melanoma. Particulars: 10 µM unless noted.
For the next assay, the system named is SK-MEL-28 melanoma. Conditions: 10 µM.
A further assay deals with SK-MEL-2 melanoma. Particulars: 10 µM unless noted.
The next assay concerns EKVX NSCLC. Conditions: 10 µM unless noted.
The subject of the next assay is SN12C renal. Particulars: 10 µM unless noted.
In the next assay the test system is UO-31 renal. Particulars: 10 µM unless noted.
For another assay, the system named is TK-10 renal. Conditions: 10 µM unless noted.
The subject of a further assay is ACHN renal. Particulars: 10 µM unless noted.
In the next assay the test system is CAKI-1 renal. Conditions: 10 µM unless noted.
A further assay has as its system A498 renal. Conditions: 10 µM unless noted.
The test system of the next assay is CCRF-CEM leukemia. Conditions: 10 µM unless noted.
For the next assay, the system named is MOLT-4 leukemia. Particulars: 10 µM unless noted.
The next assay relates to SR leukemia. Conditions: 10 µM unless noted.
The subject of the next assay is SNB-19 CNS. Conditions: 10 µM unless noted.

The structures appear in SMILES notation. This is part of a sample that, as a whole, favours compounds with a hit. Of some 83,000 tested, about 20% had one in any assay.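 Compound tested at a single concentration for 48 hours in 96-well plates; a percent growth value below 10 was scored as active.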 Values without a mark were called inactive. Calls of active or inactive are those of the source.

For `O=c1oc2ccc(F)cc2c(=O)n1-c1ccc(I)cc1F`, the growth with HT29 colon was 46.2%; in the assay with SNB-75 CNS, -15.3% (active); in the assay on U251 CNS, 0.481% (active); with PC-3 prostate, -2.68% (active); in the assay with SK-MEL-5 melanoma, -84.1% (active); in the assay on UACC-62 melanoma it was -16.4% (active). The growth was 10.7% in the assay on LOX IMVI melanoma; 12.3% with SK-MEL-28 melanoma; -19.7% (active) in the assay with SK-MEL-2 melanoma; 9.58% (active) in the assay with EKVX NSCLC; -3.72% (active) in the assay with SN12C renal; 2.62% (active) in the assay on UO-31 renal. Further, the growth in the assay with TK-10 renal is 0.748% (active); with ACHN renal, 1.58% (active); with CAKI-1 renal, -19.2% (active); in the assay with A498 renal, -61.4% (active); with CCRF-CEM leukemia it was 12%; in the assay with MOLT-4 leukemia it was -0.279% (active).
`Cc1ccc2cccc(Oc3ccc(Nc4ncnc5onc(-c6ccccc6)c45)cc3)c2n1`: the growth in the assay with HT29 colon is 57.2%; with SNB-75 CNS it was 78.1%; in the assay on U251 CNS it was 70%; in the assay on PC-3 prostate it was 58.5%; in the assay with SK-MEL-5 melanoma, 46.3%; in the assay on UACC-62 melanoma it was 63.8%. For the same molecule, the growth with LOX IMVI melanoma is 56.5%; with SK-MEL-28 melanoma it was 80.1%; with SK-MEL-2 melanoma, 94%; in the assay with EKVX NSCLC, 85.5%; with SN12C renal it was 83.9%; in the assay with UO-31 renal it was 55.6%. Moreover, the growth in the assay with TK-10 renal is 86.6%; in the assay on ACHN renal it was 80.1%; in the assay on CAKI-1 renal, 89.2%; in the assay on A498 renal, 13%; in the assay with CCRF-CEM leukemia it was 80.7%; in the assay on MOLT-4 leukemia, 72.2%. For the same molecule, the growth in the assay on SR leukemia was 67%.
For the molecule `O=C(Nc1ccc(N2CCNCC2)cc1)c1[nH]ncc1Nc1cc(C2CC2)ncn1`, the growth in the assay with HT29 colon was 49.2%; in the assay with SNB-75 CNS, 31.5%; in the assay on U251 CNS, 68.6%; with PC-3 prostate it was 30.2%; with SK-MEL-5 melanoma, 52.3%; with UACC-62 melanoma it was 50%. Also, the growth is 36.1% in the assay on LOX IMVI melanoma; 79.5% with SK-MEL-28 melanoma; 64.5% with SK-MEL-2 melanoma; 69.8% in the assay with EKVX NSCLC; 44.7% with SN12C renal; 34.1% in the assay with UO-31 renal. Also, the growth was 56.3% with TK-10 renal; 27.5% with CAKI-1 renal; 51.1% in the assay on A498 renal; 30% in the assay on CCRF-CEM leukemia; 15.1% in the assay with MOLT-4 leukemia; 5.95% (active) with SR leukemia.
For the molecule `CCCCNc1nc(NC(C)(C)C)nc(NC(C)(C)C)n1`, the growth in the assay with HT29 colon is 15.2%; in the assay on SNB-75 CNS it was 59.8%; in the assay on U251 CNS it was 38%; with PC-3 prostate, 58.6%; in the assay with SK-MEL-5 melanoma it was 50.7%; with UACC-62 melanoma, 55.3%. The growth with LOX IMVI melanoma was 56.8%; in the assay on SK-MEL-28 melanoma it was 61.4%; in the assay with SK-MEL-2 melanoma, 64.1%; with SN12C renal, 56.1%; in the assay on UO-31 renal, 37.4%; in the assay with TK-10 renal it was 55.9%. Also, the growth was 62.9% in the assay on ACHN renal; 51.3% in the assay on CAKI-1 renal; 45.4% in the assay on A498 renal; 42.4% in the assay on CCRF-CEM leukemia; 39.1% with MOLT-4 leukemia; 33.6% in the assay with SR leukemia.
As to `CN(C)c1ccc(/C=C/c2ccnc3c(O)cccc23)cc1`, the growth was 98.6% with HT29 colon; 28.5% in the assay on SNB-75 CNS; 12% in the assay with U251 CNS; 32% in the assay with PC-3 prostate; 8.23% (active) in the assay with SK-MEL-5 melanoma; -27.6% (active) in the assay on UACC-62 melanoma. Further, the growth is 13.1% with LOX IMVI melanoma; 29.1% in the assay with SK-MEL-28 melanoma; 11.8% in the assay on SK-MEL-2 melanoma; 21.3% with SN12C renal; -2.54% (active) in the assay with UO-31 renal; 41.6% in the assay with TK-10 renal. Also, the growth is 12.7% with ACHN renal; -3.49% (active) with CAKI-1 renal; 45.1% with A498 renal; 6.75% (active) with CCRF-CEM leukemia; -13.2% (active) with MOLT-4 leukemia; -11.1% (active) in the assay with SR leukemia.
On to `O=c1nc2sc3nc4ccccc4cc3cc-2s1`, for which the growth with HT29 colon was 147%; in the assay with SNB-75 CNS it was 116%; in the assay on SNB-19 CNS, 101%; with U251 CNS, 115%; in the assay on SK-MEL-5 melanoma, 100%; in the assay with UACC-62 melanoma, 116%. In addition, the growth with LOX IMVI melanoma was 111%; in the assay with SK-MEL-28 melanoma, 110%; in the assay with SK-MEL-2 melanoma it was 112%; in the assay on EKVX NSCLC, 48%; in the assay with SN12C renal it was 101%; in the assay on UO-31 renal, 117%. Further, the growth is 131% with TK-10 renal; 105% in the assay on ACHN renal; 94.6% in the assay with A498 renal; 127% in the assay with CCRF-CEM leukemia; 120% in the assay with MOLT-4 leukemia; 134% with SR leukemia.
On to `CCCC(=O)CC(C)=O.CCCC(=O)CC(C)=O.[Cu]`, for which the growth is 94.9% in the assay on HT29 colon; 116% in the assay with SNB-75 CNS; 99.9% in the assay with U251 CNS; 76.3% with PC-3 prostate; 103% in the assay with SK-MEL-5 melanoma; 105% in the assay with UACC-62 melanoma. The growth in the assay on LOX IMVI melanoma was 86.5%; in the assay on SK-MEL-28 melanoma it was 106%; in the assay on SK-MEL-2 melanoma it was 113%; in the assay with EKVX NSCLC, 106%; in the assay with SN12C renal it was 110%; with UO-31 renal, 102%. In addition, the growth in the assay with ACHN renal was 105%; with CAKI-1 renal it was 103%; in the assay with A498 renal, 122%; with CCRF-CEM leukemia it was 107%; in the assay with MOLT-4 leukemia, 99.2%; with SR leukemia, 85.6%.
For `O=C(Nc1ccc(C23CC4CC(CC(c5ccccc5)(C4)C2)C3)cc1)c1cccs1`, the growth with HT29 colon is 53.8%; with SNB-75 CNS, 98.6%; with U251 CNS, 69.8%; in the assay with PC-3 prostate it was 60%; in the assay on SK-MEL-5 melanoma, 56.1%; in the assay with UACC-62 melanoma, 63.8%. In addition, the growth in the assay with LOX IMVI melanoma was 76.5%; in the assay with SK-MEL-28 melanoma, 79.5%; with SK-MEL-2 melanoma, 75.6%; in the assay with SN12C renal, 66.7%; in the assay on UO-31 renal, 66.5%; with TK-10 renal, 76.9%. The growth in the assay on ACHN renal was 76.9%; in the assay on CAKI-1 renal it was 77.6%; in the assay on A498 renal, 65.4%; in the assay on CCRF-CEM leukemia it was 56.8%; with MOLT-4 leukemia, 57.7%; in the assay on SR leukemia, 38.7%.
